Screening results (PubChem)
An excerpt weighted towards active compounds, which were near 2.4% of everything screened.
MEKK3 PB1 HTS: modulators of MEKK3-MEK5 PB1 binding, primary screen, biochemical, wildtype MEKK3, multiplex bead flow cytometry, Alexa488-MEK5; Mitogen-activated protein kinase kinase kinase 3 (Homo sapiens), Q99759; bead-based flow cytometry, Alexa488-MEK5 binding to MEKK3; actives lie on both sides; 0 = blocked by unlabeled MEK5, 100 = vehicle; binding response (% of control), % at 10 µM; actives 1.4% (n = 290,000); AID 1529, 2009;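 active means binding response more than 3 SD above or below the average of its plate-row segment, actives on both sides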;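 further: Alexa488 bead fluorescence after subtracting the streptavidin-only scavenger bead signal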
Target sequence (Q99759 whole entry, looked up): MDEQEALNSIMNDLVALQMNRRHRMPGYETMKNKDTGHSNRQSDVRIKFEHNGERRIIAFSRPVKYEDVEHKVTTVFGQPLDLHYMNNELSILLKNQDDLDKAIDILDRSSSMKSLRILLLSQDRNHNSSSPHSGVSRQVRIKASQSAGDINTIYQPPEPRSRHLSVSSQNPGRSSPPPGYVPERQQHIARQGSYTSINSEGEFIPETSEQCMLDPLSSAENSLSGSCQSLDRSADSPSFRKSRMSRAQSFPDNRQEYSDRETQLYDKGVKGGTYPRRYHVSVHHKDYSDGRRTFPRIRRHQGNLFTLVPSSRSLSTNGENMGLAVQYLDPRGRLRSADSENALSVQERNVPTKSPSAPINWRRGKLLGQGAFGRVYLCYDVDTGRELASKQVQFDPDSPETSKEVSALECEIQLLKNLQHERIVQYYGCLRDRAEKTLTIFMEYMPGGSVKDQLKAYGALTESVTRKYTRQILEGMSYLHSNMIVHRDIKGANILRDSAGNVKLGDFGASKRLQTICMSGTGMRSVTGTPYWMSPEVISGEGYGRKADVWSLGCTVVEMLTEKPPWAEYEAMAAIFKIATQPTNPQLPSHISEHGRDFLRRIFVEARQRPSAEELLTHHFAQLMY
MEKK2 WT-MEK5: modulators of MEK5 binding to wildtype MEKK2, primary screen, biochemical, multiplex bead flow cytometry, Alexa488-MEK5; actives 1.1% (n = 290,000); binding response (% of control), % at 10 µM; Alexa488-MEK5 binding to MEKK2 WT; actives lie on both sides; AID 1531, 2009; in the data active means binding response below about 67% or above about 130%
Pf gamet viab: late stage P. falciparum gametocyte viability inhibitors, primary screen, ATP luminescence, HTS. P. falciparum stage V gametocytes, 24 h. inhibition, % at 10.9 µM. actives 0.065% (n = 150,000). AID 743093, 2013;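 active means inhibition above the mean plus 3 SD of compounds within the control limits, set per campaign, cut at about 38% in these data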;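 further: 0% = DMSO wells and 100% = medium only without gametocytes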
MEKK2mut PB1 HTS: MEK5 binding signal on mutant MEKK2 PB1, primary screen, biochemical, multiplex bead flow cytometry, Alexa488-MEK5; Alexa488-MEK5 binding to MEKK2 mutant; percent response, % at 10 µM; actives 0.35% (n = 290,000); AID 1530, 2009; in the data active means percent response above about 24%, passing the limit was not always enough
Arbovirus inh: antivirals against arbovirus infection, primary screen, cell-based, full library, 10K replicate subset | arbovirus infection cell-based antiviral screen | actives 0.37% (n = 200,000) | inhibition, % at 10 µM; in the data active means inhibition above about 30%
* = called active by the depositor; x = not tested or not shown; + = active, no number; [ ] = remark or other dose.

SMILES | MEKK3 PB1 HTS | MEKK2 WT-MEK5 | Pf gamet viab | MEKK2mut PB1 HTS | Arbovirus inh
CC(=O)c1sc(N)c(C(=O)OC(C)C)c1C | 105 | 107 | -7 | 1 | -8
CCOC(=O)C1C(=O)C=C(/C=C/c2ccc(N(C)C)cc2)CC1c1ccccc1 (centres undefined) | 129 | 42* | 15 | 51* | -12
O=C(C1CCCO1)N1CCN(C(=S)Nc2ccc(F)cc2)CC1 (centres undefined) | 97 | 100 | x | -2 | 4
CCOC(=O)C(C#N)C(c1cccnc1)c1c(C)[nH][nH]c1=O (centres undefined) | 107 | 105 | 40* | 0 | 4
Cc1cccc(NS(=O)(=O)c2ccc3c(c2)Cc2cc(S(=O)(=O)Nc4cccc(C)c4C)ccc2-3)c1C | 88 | -3.0* | -16 | 0 | -21
Cc1ccc(C)c(Cn2ncc3ccccc32)c1 | 100 | 102 | x | 4 | x
CC(NC(=O)CN1CCCC1)c1ccccc1 (centres undefined) | 102 | 108 | x | 3 | x
COc1ccc(C(=O)NCC(C)(C)SCc2c(C)cc(C)cc2C)cc1 | 88 | 87 | x | -12 | 46*
CC(=O)NNC(=O)c1sc(=S)n(C)c1C | 95 | -5.0* | 16 | 1 | x
O=c1oc(-c2cccs2)nc2ccc(Br)cc12 | 102 | 99 | x | -1 | 46*
COC(=O)c1c(SCc2cccc3ccccc23)nc(=O)[nH]c1C | 102 | 105 | 1 | 4 | x
COc1ccc(-c2csc(NC(=O)CCS(=O)(=O)c3ccccc3)n2)c(OC)c1 | 96 | 98 | -11 | -2 | x
CC(C)(C)Cc1nnc(NS(=O)(=O)c2ccc([N+](=O)[O-])cc2)s1 | 108 | 110 | -3 | 3 | x
CCC(Cc1ccccc1)n1c(=S)[nH]c2ccccc2c1=O (centres undefined) | 136* | x | x | + | 4
COc1ccccc1NC(=O)C12CC3CC(C1)CC(c1ccc(C)cc1)(C3)C2 | 101 | 113 | 1 | 8 | 32*
O=C(CSc1nnc(Cc2cc(=O)[nH]c(=O)[nH]2)n1-c1ccc(Cl)cc1)NCC1CCCO1 (centres undefined) | 101 | 8.0* | 4 | 17 | 6
C/C(=N\NS(=O)(=O)c1ccccc1)c1cccc(NC(=O)c2cccc(Cl)c2)c1 | 99 | 102 | 15 | 8 | 47*
CC(O)[C@H]1CNCCN1CCc1cccc(F)c1 (some centres undefined) | x | x | -9 | x | x
CC1=C(C(=O)O)N2C(=O)C(NC(=O)c3ccn(C)n3)C2SC1 (centres undefined) | 106 | 106 | 3 | 5 | -4
COc1cccc(-n2ccn(CC(=O)NCCc3ccccc3)c(=O)c2=O)c1 | 99 | 98 | x | 0 | x
CCCCCCCCCCCC(=O)NC(C(=O)O)C(O)c1ccccc1 (centres undefined) | 93 | 87 | 4 | -6 | 32*
Cn1cc(CN2CCC(C(=O)Nc3cccc(-c4cccc(F)c4)c3)CC2)cn1 | 107 | 146* | x | 21 | x
Cc1nn(-c2ccccc2)c(Cl)c1/C=N/Nc1ccc(Cl)c(C(=O)O)c1 | 96 | 94 | x | -2 | 89*
CCOc1ccc(-c2cc3nc(C4CCN(C(=O)OC(C)(C)C)CC4)c(C(=O)O)cn3n2)cc1 | 101 | 93 | 12 | -6 | 50*
CN(C(=O)c1cccs1)c1ccc(OCC(=O)Nc2ccc(C(=O)O)cc2)cc1 | 105 | 106 | 13 | 8 | x
SMILES | MEKK3 PB1 HTS | MEKK2 WT-MEK5 | Pf gamet viab | MEKK2mut PB1 HTS | Arbovirus inh
Cc1ccc2oc(=O)c3cc(C(=O)NCCCN4CCCC(C)C4)sc3c2c1 (centres undefined) | 105 | 136* | x | 16 | x
CCOC(=O)c1nn(-c2cccc(Cl)c2)c2nc(Nc3ccccc3)cc(=O)n12 | 102 | 101 | -18 | -1 | 34*
C=CCn1c(SCC(=O)Nc2sc(C)c(C)c2C(=O)OCC)nnc1-c1sc(N)nc1C | 100 | 99 | -8 | 14 | 0
COCCNc1nc(-c2cc(C)n(CCc3ccc(OC)cc3)c2C)cs1 | 80 | -5.0* | -2 | 41 | 9
CC(C)(C)Nc1nc(N)nc(Cl)n1 | 98 | 95 | -17 | -5 | 4
COC(=O)c1c(-c2ccccc2)csc1N1C(=O)Nc2ccccc2N1O | 107 | 106 | 0 | 0 | 36*
C[C@@H]1NC(=O)N[C@@H]1CCCCCC(=O)O | 107 | 108 | x | 5 | x
CC(C)c1ccc(NC2CCCN(C(=O)CCc3cnn(C)c3)C2)cc1 (centres undefined) | 105 | 106 | x | 5 | x
CCOC(=O)CC1C(=O)NCCN1C(=O)c1ccc(C)cc1 (centres undefined) | 94 | 98 | x | -2 | x
CN=C1S/C(=C\c2cccc(Cl)c2Cl)C(=O)N1C | x | x | 13 | x | x
CCOC(=O)C(OC(=O)c1sc(=S)n(C)c1C)C(C)=O (centres undefined) | 101 | 107 | x | 10 | 7
Clc1cccc(-c2cc3nc4c(c(NCc5ccco5)n3n2)CCCC4)c1 | 107 | 116 | x | 10 | 34*
COc1ccc(-c2cc(-c3ccc(OC)c(OC)c3)n[nH]2)c(O)c1 | 99 | 100 | -19 | 0 | 32*
Cc1ccccc1-c1nc(CN2CCC(C(=O)NCCCN3CCCC3)CC2)c(C)o1 | 102 | 198* | 13 | 51* | -13
CC1CCN(S(=O)(=O)c2ccc(N=NC3=C(O)CC(C)(C)CC3=O)cc2)CC1 | 99 | 97 | 44* | -2 | -9
O=C(Nc1ccccc1C(=O)N1CCN(Cc2ccccc2)CC1)c1ccc(F)cc1 | 101 | 105 | x | 4 | x
Cc1c(O)c2c3c(cccc3c1O)C(=O)N(c1ccccc1)C2=O | 105 | 104 | x | 2 | 35*
Cc1c(CN2CCC(C(=O)Nc3cccc(-c4cccc(Cl)c4)c3)CC2)cnn1C | 97 | 136* | x | 12 | x
C/C(=N\NC(=O)c1ccccc1C)c1ccc(NC(=O)c2cccs2)cc1 | x | x | x | x | 82*
COc1ccc(CNCCC(c2ccc(F)cc2)c2ccc(OC(C)C)cc2)cc1OC (centres undefined) | 71 | 82 | 3 | -5 | x
O=C1NC(=S)N/C1=C/c1cc2c(cc1[N+](=O)[O-])OCO2 | 103 | 107 | x | 5 | x
CCCCc1oc2ccccc2c1C(=O)c1cc(I)c(OCCN(CC)CC)c(I)c1 | 119 | 163* | x | 51* | -44
CCOc1ccc(N=Nc2c(=O)[nH]n3c(=O)c4c([nH]c23)CCCC4)cc1 | 103 | 101 | x | 1 | 60*
COc1ccc(-c2cnc(N)n2C)cc1 | 98 | -8.0* | 24 | -36 | 8
